Screening results (PubChem)
An excerpt weighted towards active compounds, which were near 2.3% of everything screened.
MCL1-BIM inh = MCL1-BIM-BH3 interaction inhibition (human); inhibition, % at 10.9 µM; AID 2057; Q07820; GST-MCL1 / FITC-Bim-BH3 fluorescence polarization; 320,000 tested, 0.68% active;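 active = inhibition above the mean inhibition of all tested compounds plus 3 SD, set per campaign, cut at about 40% in these data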;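 also: higher means more loss of mP so more displacement of Bim peptide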
Mcl1-Noxa inh = disrupts binding of human Mcl-1 to Noxa peptide; inhibition, % at 21.7 µM; AID 1022; 220,000 tested, 1.5% active; TR-FRET Mcl-1/Noxa peptide binding, 2 h; Q07820;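 active = compounds that cut the protein-peptide binding signal by more than 50% relative to plate controls in a single-dose test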;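 also: His-tagged Mcl-1 with rhodamine Noxa BH3 peptide and terbium anti-His antibody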
Mcl-1 Bim block = human Bim-Mcl-1 interaction inhibition. 190,000 tested, 0.1% active. Q07820. AID 1009. inhibition, % at 10 µM. Bead-based flow cytometry, Bim peptide-Mcl-1 binding; in the data active = inhibition above about 40%
GLD-1 RNA inh = GLD-1-TGE RNA interaction inhibition (C. elegans); inhibition, % at 5.96 µM; purified GLD-1 + fluorescein TGE RNA, fluorescence polarization; 320,000 tested, 0.44% active; Q17339;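 active = percent inhibition above a per-plate cutoff, the plate mean of test compounds plus 3 SD, cut at about 30% in these data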
Target sequence (Q17339 whole entry, looked up): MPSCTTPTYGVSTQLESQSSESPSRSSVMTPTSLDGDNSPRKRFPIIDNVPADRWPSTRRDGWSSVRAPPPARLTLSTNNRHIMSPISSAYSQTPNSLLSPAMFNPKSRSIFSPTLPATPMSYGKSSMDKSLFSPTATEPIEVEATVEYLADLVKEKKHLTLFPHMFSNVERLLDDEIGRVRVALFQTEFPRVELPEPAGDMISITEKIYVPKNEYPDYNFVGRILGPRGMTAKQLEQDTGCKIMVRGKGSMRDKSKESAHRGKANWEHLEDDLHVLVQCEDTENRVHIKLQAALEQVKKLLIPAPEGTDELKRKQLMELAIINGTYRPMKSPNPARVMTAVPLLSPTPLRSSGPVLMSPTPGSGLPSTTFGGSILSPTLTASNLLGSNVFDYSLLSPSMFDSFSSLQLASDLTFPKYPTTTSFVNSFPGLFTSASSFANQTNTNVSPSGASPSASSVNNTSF
Mcl1 Bid PPI = disrupts binding of human Mcl-1 to Bid peptide. Q07820. TR-FRET Mcl-1/Bid-Dy647 peptide binding, 1536-well. inhibition, % at 21.7 µM. 220,000 tested, 0.97% active. AID 1021;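 active = compounds that cut the binding signal by more than half at the single screening dose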;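 also: His-tagged Mcl-1 with europium anti-His antibody binding Bid BH3 peptide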
Bcl-xL primary = Bcl-xL (human) inhibition; Q07817; GST-Bcl-xL / FITC-Bim BH3 peptide fluorescence polarization; inhibition, % at 10.9 µM; 320,000 tested, 0.7% active; AID 2129;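 active = inhibition above the mean of all tested compounds plus 3 SD, cutoff set per campaign, cut at about 30% in these data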;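 also: inhibitors lower millipolarization by displacing the labeled peptide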
Target sequence (Q07817 whole entry, looked up): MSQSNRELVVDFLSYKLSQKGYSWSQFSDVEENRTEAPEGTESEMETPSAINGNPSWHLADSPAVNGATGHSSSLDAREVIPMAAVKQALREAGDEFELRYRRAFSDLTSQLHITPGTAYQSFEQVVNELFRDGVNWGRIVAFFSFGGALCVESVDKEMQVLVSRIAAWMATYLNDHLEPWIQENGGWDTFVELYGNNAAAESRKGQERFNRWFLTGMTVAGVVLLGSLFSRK
Hits are given with their value.

Screening Cc1c(Cl)cnc(NC(=O)COC(=O)[C@H](C)NC(=O)c2ccccc2)c1Cl returned MCL1-BIM inh 46, GLD-1 RNA inh inactive and Bcl-xL primary 32.
For CCN(CC)c1nc2cc(C)ccc2cc1/C=C(\C#N)C(N)=O the results were MCL1-BIM inh inactive, Mcl1-Noxa inh inactive, Mcl-1 Bim block inactive, GLD-1 RNA inh inactive, Mcl1 Bid PPI inactive and Bcl-xL primary inactive.
`Cc1cccn2c(=O)c(/C=N/O)c(Nc3ccccc3F)nc12` gave MCL1-BIM inh inactive, Mcl1-Noxa inh inactive, GLD-1 RNA inh inactive, Mcl1 Bid PPI 54.5 and Bcl-xL primary inactive.
`O=C(Cc1ccccc1)Nc1ccc(N2CCCCC2)cc1` gave MCL1-BIM inh inactive, Mcl1-Noxa inh 61, Mcl-1 Bim block inactive, GLD-1 RNA inh inactive, Mcl1 Bid PPI inactive and Bcl-xL primary inactive.
CCN(CC)CCC(=O)Nc1cccc2c1C(=O)c1ccccc1C2=O was read as MCL1-BIM inh inactive, Mcl1-Noxa inh inactive, GLD-1 RNA inh inactive, Mcl1 Bid PPI inactive and Bcl-xL primary 36.
For COc1ccc2nc(C)cc(SCC(=O)N/N=C/c3ccccc3)c2c1 the results were MCL1-BIM inh inactive, Mcl1-Noxa inh inactive, Mcl-1 Bim block inactive, GLD-1 RNA inh inactive, Mcl1 Bid PPI inactive and Bcl-xL primary inactive.
Screening c1ccc(-c2nnc(-c3ccco3)o2)cc1 returned MCL1-BIM inh inactive, Mcl1-Noxa inh inactive, Mcl-1 Bim block inactive, GLD-1 RNA inh inactive, Mcl1 Bid PPI inactive and Bcl-xL primary inactive.
`O=C(COc1ccc(S(=O)(=O)N2CCCC2)cc1Cl)NC1CC1` gave MCL1-BIM inh inactive, Mcl1-Noxa inh inactive, Mcl-1 Bim block inactive, GLD-1 RNA inh inactive, Mcl1 Bid PPI 95.2 and Bcl-xL primary inactive.
`CCN1CCCc2cc(CN(CCN3CCOCC3)C(=S)Nc3cc(F)cc(F)c3)ccc21` gave MCL1-BIM inh inactive, Mcl1-Noxa inh 60, Mcl-1 Bim block inactive, GLD-1 RNA inh inactive, Mcl1 Bid PPI inactive and Bcl-xL primary inactive.
For CCN(CC(=O)Nc1c(F)cccc1F)C(=O)Cc1csc(-c2ccc(OC)c(OC)c2)n1 the results were MCL1-BIM inh inactive, GLD-1 RNA inh inactive and Bcl-xL primary inactive.
For CCN(CC)c1ccc(/C=C/c2cc(-c3ccccc3)c3ccccc3n2)cc1 the results were MCL1-BIM inh inactive, Mcl1-Noxa inh inactive, GLD-1 RNA inh inactive, Mcl1 Bid PPI inactive and Bcl-xL primary 30.
`COc1ccc(C(=O)CC(=O)C(=O)Nc2cccc(C(C)=O)c2)cc1` gave MCL1-BIM inh inactive, GLD-1 RNA inh inactive and Bcl-xL primary inactive.
Screening O=C1Nc2ccc(Br)cc2/C1=C/C(=O)c1ccc2c(c1)OCO2 returned MCL1-BIM inh inactive, Mcl1-Noxa inh 105, GLD-1 RNA inh inactive, Mcl1 Bid PPI 72 and Bcl-xL primary inactive.
COc1cc(C2C3=C(Nc4nc(N)[nH]c(=O)c42)c2ccccc2C3=O)ccc1O (stereo not drawn) was read as MCL1-BIM inh inactive, Mcl1-Noxa inh 90.1, GLD-1 RNA inh inactive, Mcl1 Bid PPI inactive and Bcl-xL primary inactive.
`CC(=O)c1ccc(S(=O)(=O)N(C)CCCC(=O)N(C)Cc2c(F)cccc2Cl)cc1` gave MCL1-BIM inh inactive, GLD-1 RNA inh inactive and Bcl-xL primary inactive.
`NC(=O)c1ccsc1NC(=O)CSc1ccccc1F` gave MCL1-BIM inh inactive, Mcl1-Noxa inh inactive, Mcl-1 Bim block inactive, GLD-1 RNA inh inactive, Mcl1 Bid PPI inactive and Bcl-xL primary inactive.
Cc1ccc([C@@H]2[C@@H]3C(=O)N(C)C(=O)[C@@H]3[C@]3(Cc4ccccc4)C(=O)N(Cc4ccccn4)CC(=O)N23)o1 was read as MCL1-BIM inh inactive, GLD-1 RNA inh inactive and Bcl-xL primary inactive.
For CCOC(=O)CSc1ccc2ccccc2n1 the results were MCL1-BIM inh inactive, Mcl1-Noxa inh inactive, Mcl-1 Bim block inactive, GLD-1 RNA inh inactive, Mcl1 Bid PPI inactive and Bcl-xL primary inactive.
For Cc1ccc(Cn2c(=N)n(CC(O)COc3ccccc3)c3ccccc32)cc1 (stereo not drawn) the results were MCL1-BIM inh inactive, Mcl1-Noxa inh inactive, Mcl-1 Bim block inactive, GLD-1 RNA inh inactive, Mcl1 Bid PPI inactive and Bcl-xL primary inactive.
COc1ccc2nc(C)cc(SCC(=O)Nc3c(C)cccc3C)c2c1 was read as MCL1-BIM inh inactive, Mcl1-Noxa inh inactive, Mcl-1 Bim block inactive, GLD-1 RNA inh inactive, Mcl1 Bid PPI 68 and Bcl-xL primary inactive.
`O=[N+]([O-])c1ccc2sc(SCc3nc4ccccn4c3Br)nc2c1` gave MCL1-BIM inh inactive, Mcl1-Noxa inh 55.6, Mcl-1 Bim block inactive, GLD-1 RNA inh inactive, Mcl1 Bid PPI inactive and Bcl-xL primary inactive.
`CNc1ccc(Br)cc(C(=O)/C=C/c2ccc(Cl)cc2Cl)c1=O` gave MCL1-BIM inh inactive, Mcl1-Noxa inh 92, Mcl-1 Bim block inactive, GLD-1 RNA inh inactive, Mcl1 Bid PPI inactive and Bcl-xL primary inactive.
Screening CCOc1ccc(CN(C)C(=O)c2cc(S(=O)(=O)N3CCCC3)ccc2C)cc1 returned MCL1-BIM inh inactive, GLD-1 RNA inh inactive and Bcl-xL primary inactive.
CCC(=O)N(CC)c1nc(-c2ccc(OC)cc2)cs1 was read as MCL1-BIM inh inactive, Mcl1-Noxa inh inactive, Mcl-1 Bim block inactive, GLD-1 RNA inh inactive, Mcl1 Bid PPI 54 and Bcl-xL primary inactive.
Cc1cccc(OCC(=O)OCC(=O)Nc2sccc2C(N)=O)c1 was read as GLD-1 RNA inh inactive.
For O=C(/C=C/c1ccco1)Nc1cccc(C(=O)Nc2ccccc2C(=O)O)c1 the results were MCL1-BIM inh inactive, Mcl1-Noxa inh 57, GLD-1 RNA inh inactive, Mcl1 Bid PPI inactive and Bcl-xL primary inactive.
`CN(C)C(=O)CCSc1nnc(-c2ccncc2)o1` gave MCL1-BIM inh inactive, Mcl1-Noxa inh inactive, Mcl-1 Bim block inactive, GLD-1 RNA inh inactive, Mcl1 Bid PPI inactive and Bcl-xL primary inactive.
Screening N=c1c(C(=O)NCc2ccco2)cc2c(=O)n3ccccc3nc2n1Cc1ccc(Cl)cc1 returned MCL1-BIM inh inactive, Mcl-1 Bim block inactive, GLD-1 RNA inh inactive and Bcl-xL primary inactive.
O=C(O)c1ccc(NS(=O)(=O)c2cccc(C(=O)Nc3ccc(Br)cc3)c2)cc1 was read as MCL1-BIM inh inactive, GLD-1 RNA inh inactive and Bcl-xL primary inactive.
CC1=N/C(=C/c2cc(Br)cc(Br)c2O)C(=O)O1 was read as MCL1-BIM inh inactive, GLD-1 RNA inh inactive and Bcl-xL primary inactive.
For CCN1CCCc2cc(CN(CCN3CCOCC3)C(=S)Nc3cccc(Cl)c3)ccc21 the results were MCL1-BIM inh inactive, Mcl1-Noxa inh inactive, Mcl-1 Bim block inactive, GLD-1 RNA inh inactive, Mcl1 Bid PPI inactive and Bcl-xL primary inactive.
COc1ccc(OC)c(/C=N/c2oc(-c3ccco3)c(-c3ccco3)c2C#N)c1 was read as MCL1-BIM inh inactive, Mcl1-Noxa inh 77, Mcl-1 Bim block inactive, GLD-1 RNA inh inactive, Mcl1 Bid PPI inactive and Bcl-xL primary inactive.
For O=C(Cc1c(F)cccc1Cl)Nc1ccc(S(=O)(=O)Nc2nccs2)cc1 the results were MCL1-BIM inh inactive, GLD-1 RNA inh inactive and Bcl-xL primary inactive.
